HTT ATP protect = qHTS Multiplex Assay to Identify Dual Action Probes in a Cell Model of Huntington: Cytoprotection (ATP); PC12 HTT-Q103 induced, cytoprotection, ATP luminescence, 40 h; Potency, µM (series often up to 56.4 µM), usual class: activators; 230,000 compounds, 0.14% hits; AID 1471, 2008; note: nearly all actives have a fitted effect of over 45% in size
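Rat PC12, Q103 Htt exon1-GFP fusion, ecdysone promoter; tebufenozide inducer 100 nM final; compound titration; qHTS, 1500 cells/well; ATPlite luminescent read.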
HttQ103 aggreg = qHTS Multiplex Assay to Identify Dual Action Probes in a Cell Model of Huntington: Aggregate Formation (GFP); PC12 HttQ103-GFP aggregates, Acumen cytometry, 40 h; Potency, µM (top dose mostly 46.1 µM), hits mostly inhibitors; 220,000 compounds, 1.1% hits; note: nearly all actives have a fitted effect of over 60% in size
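Using laser scanning cytometry, GFP-positive aggregates were counted after lysis of PC12 cells induced with 100 nM tebufenozide to express HTT exon 1 Q103–GFP. Compounds were tested in titration.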
PNC inhibitor = High Content Assay for Compounds that inhibit the Assembly of the Perinucleolar Compartment. PC3M PTB-GFP, PNC prevalence imaging, 16 h; hits give low values. activity change (PNC), negative = inhibition, % at 10 µM. 140,000 compounds, 3.1% hits. AID 2417, 2010;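 active = readout at or below -70, meaning at least 70% loss of cells showing the perinucleolar compartment, a nuclear body marking cancer cells; inconclusive = readout between -30 and a set limit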
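Compounds are pinned in duplicate onto adhered PC3M cells stably expressing GFP-tagged PTB and incubated 16 h at 37 C. Cells are then fixed, nuclei stained with Hoechst, and PNC-positive cells counted.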
Of the large screens only hits and unclear results are named; the others gave an inactive call. This excerpt belongs to a sample that is enriched for hits. Unless noted, calls come from the whole dose curve; as a rule, active = well fitted curve in the direction sought with a large enough effect; inconclusive = small, poorly fitted or top-dose-only effect, or another doubt; inactive = no such curve, though single readings can be large; an effect the other way counts as inactive or inconclusive.

Cc1ccc(C(=O)Nc2cc(Cl)ccc2OC(=O)c2ccc(C)cc2)cc1	none
CC(=O)c1cccc(CN2CCN(Cc3ccc(F)cc3)C(CCO)C2)c1 (configuration not stated)	none (no result: PNC inhibitor)
Cc1ccc(C(=O)Nc2cccc(-c3cnc4ccccc4n3)c2)cc1	none
O=C(CN1CCOCC1)n1c2ccccc2c2ccccc21	HttQ103 aggreg 2.82µM
CC(=O)c1ccc(N2CCN(C(=O)CCCn3c(=O)[nH]c4ccc(Br)cc4c3=O)CC2)cc1	HttQ103 aggreg inconclusive (no result: PNC inhibitor)
CCOc1ccccc1NC(=O)CN(c1cc(C)cc(C)c1)S(=O)(=O)c1c(C)noc1C	none
Cc1csc(SCC(=O)Nc2c(C)n(C)n(-c3ccccc3)c2=O)n1	PNC inhibitor inconclusive
CSc1cccc(NS(=O)(=O)c2cccc3nsnc23)c1	none
O=C(CSc1nnc(-c2ccc(Br)cc2)o1)Nc1cccc2ccccc12	none
Cc1cc(C)cc(NC(=O)Cn2c(=O)oc3cc(S(=O)(=O)N4CCC(C)CC4)ccc32)c1	HttQ103 aggreg inconclusive
CC(C)C(=O)NC(=S)Nc1sc2c(c1C(N)=O)CCCC2	PNC inhibitor -109.0 (no result: HTT ATP protect)
Cc1ccc(NC(=O)C(C)OC(=O)c2ccc(NS(=O)(=O)c3ccc(F)c(F)c3)cc2)cc1 (configuration not stated)	none (no result: HTT ATP protect)
CC(C)(CNC(=O)c1ccc([N+](=O)[O-])c(Cl)c1)CNC(=O)c1ccc([N+](=O)[O-])c(Cl)c1	HttQ103 aggreg inconclusive
COc1ccc(S(=O)(=O)Nc2ccc(NC(C)=O)cc2)cc1[N+](=O)[O-]	none (no result: PNC inhibitor)
COc1ccc(C(c2nnnn2Cc2ccccc2)N2CCN(c3ccccc3)CC2)cc1 (configuration not stated)	none
Cc1ccc(S(=O)(=O)NN2C(=O)c3ccccc3NC2c2ccccc2O)cc1 (configuration not stated)	none (no result: PNC inhibitor)
Cc1ccc(NC(=O)NCCN2C(=O)C3C4C=CC(C4)C3C2=O)cc1 (configuration not stated)	none
COc1ccccc1-c1nnc2sc(C3CCCCC3)nn12	none
O=C(/C=C/c1cccs1)c1ccc(Br)cc1	none
Cn1nnnc1SCC(=O)Nc1ccc(Br)cc1Cl	PNC inhibitor -100
CCn1c(SCC(=O)Nc2ccc(C(=O)OC)cc2)nnc1-c1cccs1	PNC inhibitor inconclusive
COc1cc2c(cc1OC)C(c1cccnc1)CC(=O)N2 (configuration not stated)	PNC inhibitor -82.0
Cc1cc(NC(=O)Cc2cccs2)no1	none
CCCn1nc2cc(C(=O)NCc3ccc(OC)cc3)ccc2c1OCC	none
CCOc1ccc(NC(=O)CN2C(=O)CSC(C)C2=O)cc1 (configuration not stated)	none (no result: HTT ATP protect, PNC inhibitor)
O=C(NC1CCCCC1)C1Cc2ccccc2CN1S(=O)(=O)c1ccc(F)cc1 (configuration not stated)	PNC inhibitor -100
CCOc1nc(NCCC2=CCCCC2)nc(N2CCOCC2)n1	none
CCC(C)c1ccccc1NC(=O)Cc1coc2cc3c(cc12)CCC3 (configuration not stated)	none
COc1ccc(-c2csc(NC(=O)COc3ccc(N(C)S(=O)(=O)c4ccc(C)cc4)cc3)n2)cc1	none
Cc1cc(Cl)cc(Br)c1OCCCN1C(=O)NC(C)(C)C1=O	PNC inhibitor -80
Cc1cccc(N2CCN(C(=O)c3cc4n(n3)C(C(F)(F)F)CC(c3ccco3)N4)CC2)c1C (configuration not stated)	HttQ103 aggreg inconclusive
CCOC(=O)c1sc2nc(N3CCOCC3)c3c(c2c1N)CCN(C)C3	HTT ATP protect 0.63µM (no result: HttQ103 aggreg)
CCOC(=O)N1CCC(NC(=O)CCC(=O)c2ccccc2)CC1	PNC inhibitor inconclusive
CC(=O)NC(c1ccc(C)cc1)c1cc([N+](=O)[O-])c2cccnc2c1O (configuration not stated)	HttQ103 aggreg inconclusive (no result: PNC inhibitor)
O=C(NNc1nc2ccc(Cl)cc2s1)c1cc(-c2cccs2)nc2ccccc12	HttQ103 aggreg 14µM (no result: HTT ATP protect)
COC(=O)C1=C(C)N=C2SC(C#N)=C(N)N2C1c1cccc(OC)c1 (configuration not stated)	none
N#CCCn1cc(C(=O)Nc2ccc(C(=O)O)cc2)c(-c2ccc([N+](=O)[O-])cc2)n1	none (no result: PNC inhibitor)
Cc1[nH]c(=O)[nH]c(=O)c1/C=N/NC(=O)[C@H](CC(C)C)NC(=O)OC(C)(C)C	none
NS(=O)(=O)c1ccc(NC(=O)COC(=O)COc2cccc(C(F)(F)F)c2)cc1	none (no result: PNC inhibitor)
Oc1c(I)cc(Cl)c2cccnc12	HttQ103 aggreg 10µM, PNC inhibitor inconclusive
Cc1ccc(C2CC(C(F)(F)F)n3nc(C(=O)NCc4c(C)nn(C)c4C)c(Cl)c3N2)cc1 (configuration not stated)	HttQ103 aggreg 12.6µM
O=C(/C=C/c1ccccc1)c1ccccc1	none (no result: HTT ATP protect)
O=C(Cc1ccc(Cl)cc1)Nc1ccccc1CO	PNC inhibitor -87
CCn1c(C)nc([N+](=O)[O-])c1Sc1ccc(F)cc1	PNC inhibitor inconclusive (no result: HTT ATP protect)
Cc1ccc(/C=N/NC(=O)c2cc(C3CC3)nc3ccccc23)o1	PNC inhibitor -108.4
O=C(NCC1CCCO1)C(c1cccs1)N(Cc1ccccc1Cl)C(=O)c1ccc(-c2ccccc2)[nH]1 (configuration not stated)	none
Cn1nc(CC(=O)Nc2ncc(Br)s2)c2ccccc2c1=O	PNC inhibitor -119
COc1ccc(S(=O)(=O)N2CCCCC2C(=O)O)cc1 (configuration not stated)	none
CCC(C)NCC(=O)Nc1sc2c(c1C(N)=O)CCC2 (configuration not stated)	none
CCOc1ccc(NC(=O)CSc2nnc(-c3ccccc3)n2N)cc1	none
COc1cc(NS(=O)(=O)c2cccc3nsnc23)cc(OC)c1	PNC inhibitor -82.0
COc1cc(N2CCCC2)c(OC)cc1/C=C(/C#N)c1cccc(F)c1	HttQ103 aggreg inconclusive, PNC inhibitor -89
COc1ccccc1NC(=O)c1ccc(NS(=O)(=O)c2ccc(F)c(F)c2F)cc1	HttQ103 aggreg inconclusive, PNC inhibitor -121
O=C(Oc1cccc2c(OC(=O)N3CCOCC3)cccc12)N1CCOCC1	none
Cc1csc(SCC(=O)N2CCN(S(=O)(=O)c3ccccc3)CC2)n1	PNC inhibitor inconclusive
CCSc1cc(N2CCCC2)nc(-c2ccccc2)n1	HttQ103 aggreg inconclusive
CN(C)CCCCOc1ccc(Br)cc1Cl	none (no result: PNC inhibitor)
NS(=O)(=O)c1ccc(CNC(=O)NC2(c3ccccc3)CC2)cc1	HttQ103 aggreg inconclusive
COc1cc2c(cc1OC)C(c1ccc(N(C)C)cc1)CC(=O)N2 (configuration not stated)	none
O=C(Nc1ccn(Cc2ccc(Cl)cc2)n1)c1ccc2c(c1)OCO2	PNC inhibitor -82.1
Cc1cnnc2c1-c1nonc1CC2	none
COC(=O)C1CC(O)CN1C(=O)c1ccco1 (configuration not stated)	none
Cn1c(=O)c2[nH]c(Nc3ccccc3)nc2n(C)c1=O	HttQ103 aggreg inconclusive, PNC inhibitor -100
O=C(NNC(=O)c1ccccc1Br)c1ccccc1Cl	none (no result: PNC inhibitor)
CCN1CCc2c(sc(NC(=O)Nc3ccc(Cl)c(Cl)c3)c2C(N)=O)C1	HttQ103 aggreg 11µM, PNC inhibitor -118 (no result: HTT ATP protect)
CCN(CC)c1ccc(CC(=O)NC(C)Cc2ccccc2)cc1 (configuration not stated)	PNC inhibitor -106
Cc1c(C(=O)NCc2cccnc2)oc2ccccc12	none
O=C(O)CCC(=O)N1N=C(c2cccs2)CC1c1cn(-c2ccccc2)nc1-c1ccccc1 (configuration not stated)	none
CC(C)OC(=O)NCCOC(=O)Nc1ccc(Cl)c(Cl)c1	HttQ103 aggreg 7.08µM
CC(=O)c1cc2c(s1)-c1cc(F)ccc1OC2	none (no result: PNC inhibitor)
COc1cccc(/C=C(/C#N)c2ccc(F)cc2)c1OCc1cccc(C(=O)O)c1	none
COc1ccc(-c2ccc(SCc3cccnc3)nn2)cc1OC	none (no result: PNC inhibitor)
